8 compounds from PubChem BioAssay (NCATS) can be followed below.

The assay addresses Atrial natriuretic peptide receptor 1 (Homo sapiens) (UniProt P16066). Nature of the assay: Natriuretic polypeptide receptor (hNpr1) antagonism - Pilot CMLD screen (AID 1347052).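 Also: HEK293 cells with hNpr1 stimulated by hNppA peptide at 0.1 nM; cGMP level read as GloSensor luciferase luminescence after agonist stimulation; series mostly up to about 9.2 µM.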

Inconclusive results are not listed. A call without a number means that no potency is given here. Active and inactive are the calls of the source. Calls follow the shape of the full dose curve.

Atrial natriuretic peptide receptor 1 (Homo sapiens), sequence (P16066 whole entry, looked up): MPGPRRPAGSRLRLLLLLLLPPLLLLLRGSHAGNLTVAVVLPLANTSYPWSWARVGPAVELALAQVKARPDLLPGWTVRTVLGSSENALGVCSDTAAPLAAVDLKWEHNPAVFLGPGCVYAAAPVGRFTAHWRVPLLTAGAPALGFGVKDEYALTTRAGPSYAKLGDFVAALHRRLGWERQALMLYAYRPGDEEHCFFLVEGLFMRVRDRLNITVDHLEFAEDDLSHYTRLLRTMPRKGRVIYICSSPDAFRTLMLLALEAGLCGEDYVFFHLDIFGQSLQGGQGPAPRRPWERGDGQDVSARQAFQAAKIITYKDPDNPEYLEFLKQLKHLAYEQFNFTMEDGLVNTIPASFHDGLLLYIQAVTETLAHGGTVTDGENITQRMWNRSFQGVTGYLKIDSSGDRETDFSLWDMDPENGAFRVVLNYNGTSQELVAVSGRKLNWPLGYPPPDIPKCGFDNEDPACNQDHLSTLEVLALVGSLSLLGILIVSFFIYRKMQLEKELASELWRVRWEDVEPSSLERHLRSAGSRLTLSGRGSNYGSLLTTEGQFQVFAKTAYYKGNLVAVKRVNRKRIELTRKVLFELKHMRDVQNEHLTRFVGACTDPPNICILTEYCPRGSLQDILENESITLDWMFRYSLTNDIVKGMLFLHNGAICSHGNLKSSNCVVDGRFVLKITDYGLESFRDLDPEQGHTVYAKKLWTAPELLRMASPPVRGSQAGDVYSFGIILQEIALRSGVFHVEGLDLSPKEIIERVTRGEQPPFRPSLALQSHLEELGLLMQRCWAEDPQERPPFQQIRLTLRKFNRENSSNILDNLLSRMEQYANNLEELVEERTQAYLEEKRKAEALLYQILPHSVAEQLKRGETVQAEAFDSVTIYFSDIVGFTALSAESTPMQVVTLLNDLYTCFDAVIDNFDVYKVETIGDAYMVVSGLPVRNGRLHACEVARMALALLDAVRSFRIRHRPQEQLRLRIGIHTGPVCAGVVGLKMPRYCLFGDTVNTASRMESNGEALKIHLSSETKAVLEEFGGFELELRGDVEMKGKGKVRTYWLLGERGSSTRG

Take `C=CCC12C=C(OC)C(=O)C(C1=O)C(c1ccc(OC)cc1)C2C` (stereo not drawn): the Potency entry was “inactive”. Consider `COc1cccc([C@@H]2Oc3ccc(OC)cc3C(=O)[C@@H]2O)c1`, for which the Potency result was “inactive”. For the compound `CCOC(=O)OC[C@H]1O[C@H](c2ccc(C(C)=O)cc2)C=C[C@H]1Oc1ccc(-c2ccccc2)cc1`, the Potency entry is “inactive”. Turning to `COc1cccc([C@@H]2NC(=O)CC=C[C@H](C)[C@H](c3cccc(OC)c3)NC(=O)CC=C[C@H]2C)c1`, the Potency result was “inactive”.

Take `Cc1cc(C)cc(-c2cc3c(c(-c4c(O)c(-c5cc(C)cc(C)c5)cc5c4CCCC5)c2O)CCCC3)c1`: the Potency entry is “inactive”.

Consider `CC(CCN1CCCCc2nc(C)c(C)cc21)=NO[C@H](C)CN1CCCc2nc(C)c(C)cc21`, for which the Potency entry is “inactive”.

`CCN1C(=NCc2ccc3c(c2)OCO3)NC(c2ccccc2)C(C(=O)OC)=C1C` (stereo not drawn): the Potency entry was “inactive”.

Consider `COC1=C(C(=O)c2ccccc2)C(=O)[C@@]2(CC=C(C)C)C[C@H](C(=O)OCC(F)(F)F)C(C)(C)[C@@]1(CC=C(C)C)C2=O`, for which the Potency entry was “inactive”.
